# In PubChem BioAssay (NCATS):
# Records with an inconclusive call do not appear. Where a call stands in place of a potency, no number is given. Calls of active or inactive are those of the source. Unless noted, calls come from the whole dose curve; as a rule, active = well fitted curve in the direction sought with a large enough effect; inconclusive = small, poorly fitted or top-dose-only effect, or another doubt; inactive = no such curve, though single readings can be large; an effect the other way counts as inactive or inconclusive.
# What was measured:
# [1] = biological target: Ubiquitin carboxyl-terminal hydrolase 1 (Homo sapiens) (UniProt O94782); assay: Inhibitors of USP1/UAF1: Pilot qHTS (AID 504865); note: nearly all actives have a fitted effect of over 35% in size; note: potency is the fitted concentration of half-maximal effect
# Outline: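 In 50mM HEPES pH 7.8 containing 0.5mM EDTA, 1mM TCEP, 0.1 mg/ml BSA and 0.01% Tween-20, 1nM USP1/UAF1 is exposed to compound for 15 min, then Ub-Rho (150nM final) is added and fluorescence is read over time.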
# [2] = biological target: DNA dC->dU-editing enzyme APOBEC-3G (Homo sapiens) (UniProt Q9HC16); assay: qHTS for inhibitors of Vif-A3G interactions: Validation (AID 588379)
# Outline: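 HeLa cells stably expressing Vif and A3G-eYFP, 700 cells/well, incubated overnight at 37 deg C, then exposed to compound overnight at 37 deg C. Inhibition of Vif-mediated degradation read as increased yellow fluorescence (Ex 488/Em 500-530) by laser-scanning cytometry.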
# [3] = biological target: Bile acid receptor (Homo sapiens) (UniProt Q96RI1); assay: qHTS assay for small molecule antagonists of farnesoid X receptor signaling (AID 588526; calls by dose curve)
# Outline: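 Concentration-response titrations were fitted to the Hill equation for half-maximal inhibition and maximal response, with data normalised to 50 uM chenodeoxycholic acid and DMSO control wells. Cells: FXR-UAS-bla HEK293T, dialyzed FBS.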
# [4] = qHTS for Inhibitors of Cell Surface uPA Generation: Validation Assay (AID 493164);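 note: RAW 264.7 macrophage cells exposed to compound for 18 h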
# Outline: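 RAW 264.7, 4000 cells/well, o/n plating; cpd 7-pt 1:5 dilution 2.45 nM–38.3 uM final; 18 h, 37 C/5% CO2; ATP-Lite, 5 s luminescence exposure.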
# [5] = biological target: Galactokinase (Homo sapiens) (UniProt P51570); assay: qHTS Validation Assay for Inhibitors of Human Galactokinase (GALK) (AID 493189)
# Outline: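 5 nM GALK / 100 uM galactose / 35 uM ATP, 20 mM HEPES pH8.0, 5 mM MgCl2, 60 mM NaCl, 1 mM DTT, 0.01% BSA (final). RT 1 h; Kinase-Glo Plus luminescence.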
# [6] = Validation screen for small molecules that induce DNA re-replication in SW480 colon adenocarcinoma cells (AID 504364)
# Description: H Molecular Libraries Probe Production Network [MLPCN]
# NIH Chemical Genomics Center [NCGC]
# Assay Provider: Melvin DePamphilis, NICHD, NIH
# Eukaryotic cells normally restrict genome duplication to once per cell division. When this process is aberrant, DNA re-replication occurs when cells reinitiate DNA replication before the first round of replication is complete. DNA re-replication induces the DNA damage response, arrests cell proliferation, and triggers apoptosis. The cell cycle components cyclin A, Cdt-1, Cdc6 and geminin are critical regulators of this process and their misregulation results in DNA re-replication in normal and cancer cells. To identify compounds that induce re-replication in normal cells, an image-based assay was used to measure DNA content of nuclei, as detected by the fluorescent DNA binding dye, Hoechst. Cell nuclei were imaged by a fluorescence scanning plate imager and compounds that induce DNA re-replication were identified by the increase of nuclei with elevated fluorescence intensity.#
# For screening, 250 cells in 5 uL/well were dispensed into black clear 1536-well plates (Aurora) using a solenoid-based dispenser. Following transfer of 23 nL compound or DMSO vehicle by a pin tool, the plates were incubated 48 hr at 37 C and 5% CO2. […]
# [7] = biological target: Peptidyl-prolyl cis-trans isomerase NIMA-interacting 1 (Homo sapiens) (UniProt Q13526); assay: qHTS Validation Assay to Find Inhibitors of Pin1 (AID 504536; active = well fitted inhibition curve with a large enough effect in the polarisation, with a control signal flat, not every such curve was filed as active; the % refers to the polarisation)
# Outline: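 Fluorescence polarization competition: compounds (titration) displace HiFluor-488-labeled Pin1-1b peptide from Pin1 (0.3 uM final) in pH 7.5 HEPES buffer with DTT, 10 min at room temperature; %Activity normalized to no-enzyme wells, curves fitted.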
# [8] = biological target: Phosphoglycerate kinase, glycosomal (Trypanosoma brucei brucei) (UniProt P07378); assay: qHTS Validation Assay to Find Inhibitors of Phosphoglycerate Kinase (AID 504547)
# Outline: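 Substrate/PGK mix plus compound; reaction started with GAPDH (100nM final) to form 1,3-BPG; 60 min RT; Kinase-Glo Plus 10 min; luminescence. TEA 100mM pH 7.6, MgCl2 5mM, Tween-20 0.01%.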
# [9] = qHTS for Inhibitors of ATXN expression: Validation of Cytotoxic Assay (AID 588349)
# Outline: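 HEK293 cells were dosed with titrated compounds for 72 hr at 37 degrees C. Viability was read by CellTiter Glo luminescence, with intracellular ATP as the marker of cell survival.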
# [10] = qHTS for Inhibitors of ATXN expression: Validation (AID 588378); note: series mostly up to about 57 µM; nearly all actives have a fitted effect of over 75% in size
# Outline: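 Compounds were pinned onto attached HEK293 cells carrying an ATXN2-firefly luciferase construct and incubated 24 hrs at 37 degrees C. Each well then received a fluorescent viability reagent followed by luciferase substrate for end-point luminescence.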
# Chain of Ubiquitin carboxyl-terminal hydrolase 1 (Homo sapiens) (O94782 whole entry, looked up): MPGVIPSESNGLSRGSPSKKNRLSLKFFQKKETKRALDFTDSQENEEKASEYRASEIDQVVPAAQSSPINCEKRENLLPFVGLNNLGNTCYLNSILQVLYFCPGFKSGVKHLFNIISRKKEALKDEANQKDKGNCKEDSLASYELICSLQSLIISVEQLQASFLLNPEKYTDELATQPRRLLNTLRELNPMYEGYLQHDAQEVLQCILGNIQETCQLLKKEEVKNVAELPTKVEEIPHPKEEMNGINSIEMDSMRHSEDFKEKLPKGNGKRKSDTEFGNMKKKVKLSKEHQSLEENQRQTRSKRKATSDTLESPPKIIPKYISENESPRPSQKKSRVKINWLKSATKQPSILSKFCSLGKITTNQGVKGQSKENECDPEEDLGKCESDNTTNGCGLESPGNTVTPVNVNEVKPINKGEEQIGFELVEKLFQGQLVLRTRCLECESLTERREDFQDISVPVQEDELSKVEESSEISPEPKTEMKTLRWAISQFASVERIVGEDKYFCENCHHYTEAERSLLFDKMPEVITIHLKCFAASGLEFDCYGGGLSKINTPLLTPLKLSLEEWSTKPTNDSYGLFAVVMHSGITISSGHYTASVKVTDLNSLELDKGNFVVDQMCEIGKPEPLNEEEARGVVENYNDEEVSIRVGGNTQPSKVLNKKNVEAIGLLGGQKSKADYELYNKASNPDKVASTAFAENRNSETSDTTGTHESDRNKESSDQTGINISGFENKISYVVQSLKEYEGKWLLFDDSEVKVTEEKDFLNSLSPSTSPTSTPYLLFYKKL
# Chain of Bile acid receptor (Homo sapiens) (Q96RI1 whole entry, looked up): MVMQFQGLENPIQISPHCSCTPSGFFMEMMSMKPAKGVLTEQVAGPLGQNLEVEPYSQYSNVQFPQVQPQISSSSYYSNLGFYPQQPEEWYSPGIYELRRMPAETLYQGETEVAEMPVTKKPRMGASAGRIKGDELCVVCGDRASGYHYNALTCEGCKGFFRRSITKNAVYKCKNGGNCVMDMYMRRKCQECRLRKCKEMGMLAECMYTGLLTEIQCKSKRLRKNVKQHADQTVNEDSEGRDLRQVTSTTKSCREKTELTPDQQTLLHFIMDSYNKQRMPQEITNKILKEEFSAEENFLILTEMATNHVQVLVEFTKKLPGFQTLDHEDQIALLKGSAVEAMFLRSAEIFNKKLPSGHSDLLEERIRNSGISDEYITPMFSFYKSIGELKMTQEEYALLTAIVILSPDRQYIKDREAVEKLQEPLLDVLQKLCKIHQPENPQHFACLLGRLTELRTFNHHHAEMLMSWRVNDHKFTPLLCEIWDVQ
# Chain of Galactokinase (Homo sapiens) (P51570 whole entry, looked up): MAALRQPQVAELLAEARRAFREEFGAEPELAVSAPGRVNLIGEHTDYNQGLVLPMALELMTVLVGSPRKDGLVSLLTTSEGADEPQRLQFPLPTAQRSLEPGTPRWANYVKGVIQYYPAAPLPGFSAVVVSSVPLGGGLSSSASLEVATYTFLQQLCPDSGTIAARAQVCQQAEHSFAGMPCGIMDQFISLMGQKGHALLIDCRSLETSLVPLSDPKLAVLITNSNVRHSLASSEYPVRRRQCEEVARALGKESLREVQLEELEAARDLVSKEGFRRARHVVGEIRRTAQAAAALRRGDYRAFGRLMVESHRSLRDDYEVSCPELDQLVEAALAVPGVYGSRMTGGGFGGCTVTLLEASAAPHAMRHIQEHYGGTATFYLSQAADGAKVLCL
# Chain of DNA dC->dU-editing enzyme APOBEC-3G (Homo sapiens) (Q9HC16 whole entry, looked up): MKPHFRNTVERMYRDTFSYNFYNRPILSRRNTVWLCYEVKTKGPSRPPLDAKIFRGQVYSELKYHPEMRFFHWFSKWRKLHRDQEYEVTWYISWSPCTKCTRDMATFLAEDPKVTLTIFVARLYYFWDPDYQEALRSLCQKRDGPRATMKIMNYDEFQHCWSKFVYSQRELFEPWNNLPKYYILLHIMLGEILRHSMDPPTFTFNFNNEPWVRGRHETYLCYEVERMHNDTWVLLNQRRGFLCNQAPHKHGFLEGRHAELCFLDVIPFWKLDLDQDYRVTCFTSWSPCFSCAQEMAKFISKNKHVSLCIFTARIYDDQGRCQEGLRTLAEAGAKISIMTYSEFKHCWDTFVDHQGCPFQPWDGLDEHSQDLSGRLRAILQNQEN
# Chain of Phosphoglycerate kinase, glycosomal (Trypanosoma brucei brucei) (P07378 whole entry, looked up): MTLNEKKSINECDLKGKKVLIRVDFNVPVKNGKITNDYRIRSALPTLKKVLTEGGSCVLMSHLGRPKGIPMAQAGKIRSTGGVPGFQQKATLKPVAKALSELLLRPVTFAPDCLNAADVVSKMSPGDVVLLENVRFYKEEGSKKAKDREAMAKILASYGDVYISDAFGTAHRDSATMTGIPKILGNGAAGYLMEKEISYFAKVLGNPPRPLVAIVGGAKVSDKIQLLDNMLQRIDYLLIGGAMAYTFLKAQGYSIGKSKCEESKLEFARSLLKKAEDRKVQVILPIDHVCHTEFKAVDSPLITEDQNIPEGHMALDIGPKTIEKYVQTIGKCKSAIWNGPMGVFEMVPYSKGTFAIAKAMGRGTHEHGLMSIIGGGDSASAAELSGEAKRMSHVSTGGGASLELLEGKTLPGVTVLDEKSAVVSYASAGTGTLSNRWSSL
# Chain of Peptidyl-prolyl cis-trans isomerase NIMA-interacting 1 (Homo sapiens) (Q13526 whole entry, looked up): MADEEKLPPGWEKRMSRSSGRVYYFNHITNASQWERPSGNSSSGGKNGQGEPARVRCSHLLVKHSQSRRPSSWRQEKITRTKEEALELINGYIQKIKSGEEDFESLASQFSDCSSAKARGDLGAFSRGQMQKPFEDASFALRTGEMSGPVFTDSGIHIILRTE
compound,measurement,setting,value
Nc1ccn([C@@H]2O[C@H](CO)[C@H](O)C2(F)F)c(=O)n1,Potency,[1],inactive
Nc1ccc(S(=O)(=O)Nc2ncccn2)cc1,Potency,[1],inactive
COC(=O)C[C@](O)(CCCC(C)(C)O)C(=O)O[C@@H]1C(OC)=C[C@]23CCCN2CCc2cc4c(cc2[C@H]13)OCO4,Potency,[1],inactive
same,outcome,[2],inactive
C[C@H]1C[C@@H]2[C@@H]([C@@H](O)C[C@@]3(C)[C@H]2CC[C@]3(O)C(=O)CO)[C@@]2(C)C=CC(=O)C=C12,Potency,[1],inactive
CC1(C)O[C@@H]2C[C@@H]3[C@H]4C[C@@H](F)C5=CC(=O)C=C[C@]5(C)[C@@]4(F)[C@@H](O)C[C@]3(C)[C@]2(C(=O)CO)O1,Potency,[1],inactive
COc1c(N2C[C@@H]3CCCN[C@H]3C2)c(F)cc2c(=O)c(C(=O)O)cn(C3CC3)c12,Potency,[1],inactive
O=C(O)CCCc1c[nH]c2ccccc12,outcome,[3],inactive
CC[C@@]1(O)C(=O)OCc2c1cc1n(c2=O)Cc2cc3cc(O)ccc3nc2-1,Potency,[1],inactive
COC(=O)C1=C(C)NC(C)=C(C(=O)OCCN2CCN(C(c3ccccc3)c3ccccc3)CC2)C1c1cccc([N+](=O)[O-])c1 (configuration not stated),Potency,[1],inactive
O=c1c2ccccc2nc2n1CCc1c-2[nH]c2ccccc12,outcome,[4],inactive
same,outcome,[5],inactive
same,outcome,[6],inactive
same,outcome,[7],inactive
same,outcome,[8],inactive
same,Potency,[1],inactive
same,outcome,[9],inactive
same,outcome,[10],inactive
O=c1[nH]c(=O)n(C2CCCO2)cc1F (configuration not stated),Potency,[1],inactive
CC=CC1=C(C(=O)O)N2C(=O)[C@H](NC(=O)[C@H](N)c3ccc(O)cc3)[C@@H]2SC1,Potency,[1],inactive
COc1cc(C(=O)NS(=O)(=O)c2ccccc2C)ccc1Cc1cn(C)c2ccc(NC(=O)OC3CCCC3)cc12,Potency,[1],35.5 µM (active)
O=C(O)CO.[NH2-].[NH2-].[Pt+2],Potency,[1],inactive
